TRPML1 blocker = qHTS for Inhibitors of the Human Mucolipin Transient Receptor Potential 1 (TRPML1). AID 624415, 2012. activity change, negative = inhibition, % (no concentration beside the values). TRPML1-inducible cells, Ca2+ dye fluorescence, FDSS; stronger effect = lower value; inhibition of EC80 agonist-evoked calcium signal. 0.02% of 390,000 active. Mucolipin-1 (Homo sapiens), Q9GZU1; in the data active = activity change below about -50%; inconclusive = between about -30% and that limit;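 also: stimulus is agonist 54-4 at its EC80 concentration; % is scaled to controls: 0 for no effect and ±100 for the full control effect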
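Tet-induced TRPML1-DL cells loaded with Ca8 no-wash calcium dye were read kinetically on FDSS. Compound addition was followed by EC80 agonist 54-4 (4 uM final); inhibition was read over 110 s.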
TRPML1 ag = qHTS for Agonists of the Human Mucolipin Transient Receptor Potential 1 (TRPML1) | activation, % (concentration not given with the values) | Mucolipin-1 (Homo sapiens), Q9GZU1 | 0.12% of 410,000 active | AID 624414, 2012 | TRPML1-expressing cells, Ca2+ dye fluorescence, FDSS; in the data active = activation above about 50%; inconclusive = mostly about 30% to 49%; also: 0% is about no effect
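Agonist activity was taken from a 110 s kinetic Ca2+ dye read on the FDSS after pinning compounds onto TRPML1-DL cells. The cells were seeded at 1,500/well with Tet inducer, incubated about 16 h, then dye-loaded at room temperature.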
Glioma ERSR ind = qHTS for Inducers of the Endoplasmic Reticulum Stress Response (ERSR) in Human Glioma: qHTS; Potency, µM, inactives show at the highest dose activation, usual class: activators; U87-MG GRP78 promoter luciferase reporter, 16 h; 0.02% of 420,000 active; also: potency is read from the fitted curve at half-maximal effect; series mostly up to about 76 µM; % of control where 0% means no effect; nearly all actives have a fitted effect of over 35% in size
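ERSR induction read as luciferase luminescence (Bright-Glo, 10 min at room temperature) in stably transfected human U87-MG glioma cells exposed to compounds for 16 h, using GRP78 as sensor.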
Vif-A3G inh = qHTS for Inhibitors of Vif-A3G Interactions: qHTS; Potency, µM (series often up to 46.1 µM), for the others: top-dose activity, negative = active, most hits filed as inhibitors; 0.076% of 410,000 active; AID 602310, 2012; HeLa A3G-eYFP + Vif (tagged APOBEC3G with the HIV-1 protein that degrades it), YFP fluorescence, overnight; DNA dC->dU-editing enzyme APOBEC-3G (Homo sapiens), Q9HC16; also: potency is read from the fitted curve at half-maximal effect; % is scaled to controls: 0 for no effect and ±100 for the full control effect; nearly all actives have a fitted effect of over 60% in size
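HeLa cells stably expressing Vif and C-terminally eYFP-tagged A3G, seeded overnight at 37 deg C, then exposed to compound by pintool overnight at 37 deg C. Rise in yellow fluorescence (Ex 488/Em 500-530, Acumen) marks blocked Vif-driven A3G degradation.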
ALOX12 inh = Primary qHTS assay for inhibitors of human arachidonate 12S-lipoxygenase (ALOX12): Round 2; AID 1671190, 2021; purified 12hLO, xylenol orange hydroperoxide absorbance; 1.1% of 580,000 active; Potency, µM (series often up to 108 µM), inactives show at the highest dose activity change, negative = inhibition, hits mostly inhibitors; Polyunsaturated fatty acid lipoxygenase ALOX12 (Homo sapiens), P18054; also: potency is read from the fitted curve at half-maximal effect; % is scaled to controls: 0 for no effect and ±100 for the full control effect
Target sequence (P18054 whole entry, looked up): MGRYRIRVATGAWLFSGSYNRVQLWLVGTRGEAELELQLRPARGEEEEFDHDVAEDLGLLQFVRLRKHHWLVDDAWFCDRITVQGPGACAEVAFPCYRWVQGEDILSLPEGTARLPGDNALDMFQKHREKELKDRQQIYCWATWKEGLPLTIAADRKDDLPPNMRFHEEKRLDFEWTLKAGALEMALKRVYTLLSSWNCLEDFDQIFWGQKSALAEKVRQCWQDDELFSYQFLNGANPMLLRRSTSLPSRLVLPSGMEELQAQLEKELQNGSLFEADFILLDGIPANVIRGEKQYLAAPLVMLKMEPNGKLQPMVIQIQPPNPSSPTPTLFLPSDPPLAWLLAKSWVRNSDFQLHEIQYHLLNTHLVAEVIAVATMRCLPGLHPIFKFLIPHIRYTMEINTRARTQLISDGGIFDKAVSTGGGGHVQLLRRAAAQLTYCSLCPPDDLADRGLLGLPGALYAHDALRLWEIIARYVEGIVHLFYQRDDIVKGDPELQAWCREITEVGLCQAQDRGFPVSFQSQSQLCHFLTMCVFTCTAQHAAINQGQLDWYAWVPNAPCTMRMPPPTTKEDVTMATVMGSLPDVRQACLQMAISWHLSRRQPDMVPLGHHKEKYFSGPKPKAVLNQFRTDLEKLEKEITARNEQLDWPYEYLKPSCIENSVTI
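Purified human 12hLO at 150 nM in 25 mM Hepes, 0.01% Triton X-100, pH 7.0, preincubated 15 min at room temperature with compound. Reaction started with 40 uM arachidonic acid, 30 min at room temperature. Hydroperoxide measured by Fe-xylenol orange, 573/405 nm absorbance ratio.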
Vif-APOBEC3F blk = qHTS for Inhibitors of Vif-A3F Interactions: qHTS; HeLa A3F-eYFP + Vif (tagged APOBEC3F with the HIV-1 protein that degrades it), YFP fluorescence increase; Potency, µM (highest dose often 46.1 µM), without a hit: top-dose activity, negative = active; 0.2% of 390,000 active; AID 602313, 2012; also: potency is read from the fitted curve at half-maximal effect; % of control where 0% means no effect; nearly all actives have a fitted effect of over 65% in size
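Fluorescence increase (Ex 488/Em 500-530) after overnight compound treatment at 37 deg C flags inhibition of Vif-driven A3F-eYFP loss in stable HeLa A3F-eYFP/Vif cells seeded overnight beforehand.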
Numbers without * were called inactive; ? = inconclusive; . = not tested or not shown; [ ] = dose if it differs, or a comment. Shown are actives, neighbours in structure and some others; about 1.3% of the full set was active somewhere. Unless noted, calls follow the shape of the dose curve; as a rule, active = well fitted curve in the direction sought with a large enough effect; inconclusive = small, poorly fitted or top-dose-only effect, or another doubt; inactive = no such curve, though single readings can be large; an effect the other way counts as inactive or inconclusive.

SMILES | TRPML1 blocker | TRPML1 ag | Glioma ERSR ind | Vif-A3G inh | ALOX12 inh | Vif-APOBEC3F blk
Nc1c(C(=O)c2ccc(Cl)cc2)oc2ccccc12 | 26 | 0 | 4% | -2% | -11% | -2%
C/C(=N\Nc1ccc(Br)cc1)c1ccc2c(c1)Cc1ccccc1-2 | . | . | . | . | 10µM* | .
Cc1ccc(C(=O)OCC(=O)c2ccc(C3CCCCC3)cc2)c(C)c1 | . | . | . | . | 3% | .
O=C1c2cccc3c(N4CCCCC4)ccc(c23)C(=O)N1CCO | -13 | ? | 5% | ? | ? | ?
COc1ccc(C(NC(=O)CSc2ccc3c(c2)OCCCO3)c2ccccc2)cc1 (stereo not drawn) | . | . | . | . | -24% | .
O=C(CCc1ncc(-c2ccccc2F)o1)Nc1ccc(S(=O)(=O)NC2CC2)cc1 | . | . | . | . | -2% | .
COc1cccc(C2C(C(=O)c3ccc(C)o3)=C(O)C(=O)N2c2cc(C)on2)c1 (stereo not drawn) | 21 | 0 | -7% | -11% | 50µM* | 5%
Nc1nc2c(s1)C(c1c(Cl)cccc1Cl)CC(=O)N2 (stereo not drawn) | . | . | . | . | 14µM* | .
CN1CCc2c(sc(NC(=O)CSc3ccc(F)cc3)c2-c2nc3ccccc3s2)C1 | -13 | 66* | -6% | ? | -2% | ?
CCSc1oc(-c2ccccc2)nc1S(=O)(=O)c1ccc(F)cc1 | . | . | . | . | 10µM* | .
O=c1oc2cc(O)ccc2cc1-c1nc2ccccc2o1 | . | 99* | -1% | ? | ? | .
CCOc1cc(C(c2c(C)[nH]c3ccccc23)c2c(C)[nH]c3ccccc23)ccc1O | . | . | . | . | 7.9µM* | .
C[C@H]1[C@@H]2[C@H]3OC(=O)[C@@H](C)[C@@H]3CC[C@@]2(C)CC[C@@H]1NC(=O)c1ccccn1 | . | . | . | . | 9%[176 µM] | .
O=C(CN1CCCCC1)c1c[nH]c2ccccc12 | 2 | 1 | -1% | -10% | 1% | 2%
O=C(O)c1cccc(-n2cccc2/C=C2/NC(=O)N(c3ccc(Cl)cc3)C2=O)c1 | -6 | -1 | 1% | -6% | 7.9µM* | 13%
Cn1nc(C(C)(C)C)c(NC(=O)c2cccs2)c1C(C)(C)C | -17 | 78* | -3% | -4% | 74% | -15%
CN(Cc1ccc(CN(C)Cc2ccc3c(c2)OCO3)cc1)Cc1ccc2c(c1)OCO2 | . | . | . | . | -27% | .
N#C/C(=C/c1ccc(N2CCOCC2)o1)c1ccc(Cl)cc1 | 9 | 13 | ? | 7.1µM* | 7.9µM* | ?
COc1ccc(-c2onc3ccc(C(=O)/C=C/N(C)C)cc23)cc1 | 4 | -1 | 3% | -6% | 35µM* | -3%
O=C(O)c1ccc(/C=N/Nc2cccc(C(F)(F)F)c2)cc1 | 10 | 0 | -6% | 1% | 45µM* | -5%
Cc1ccc(C(C)C)c2oc(=O)cc(-c3ccc(-c4ccc(C(F)(F)F)cc4)cc3)c12 | 1 | 3 | 1% | 4% | -1% | 0%
CC1C2CC(CC2C2CCCC(O)C2)C1(C)C (stereo not drawn) | . | . | . | . | 5% | .
O=C(N/N=C/C=C/c1ccccc1[N+](=O)[O-])c1ccccc1NS(=O)(=O)c1cccs1 | . | . | . | . | -6% | .
CCn1nccc1C(=O)N1CCC2(CCC2OC)CC1 (stereo not drawn) | . | . | . | . | 64% | .
COCCCn1c(=S)[nH]c2sc3c(c2c1=O)CCCS3 | -22 | 0 | -1% | 1% | 45µM* | -2%
SMILES | TRPML1 blocker | TRPML1 ag | Glioma ERSR ind | Vif-A3G inh | ALOX12 inh | Vif-APOBEC3F blk
Cc1nc(SCC(=O)Nc2cccc(S(=O)(=O)N3CCCC3)c2)n(C2CCCCC2)c1C | . | . | . | . | 6% | .
CCc1ccc(NC(=O)c2sc3nc(C)c(C(=O)Nc4ccc(C)cc4C)c(-c4ccco4)c3c2N)cc1 | 0 | 1 | -2% | -30% | -26% | 13µM*
O=C1NN(c2ccc(Br)cc2)C(=O)/C1=C\c1ccc(O)cc1O | 2 | 1 | 0% | -1% | 40µM* | 9%
COc1ccc(/C=N/NC(=O)c2[nH]c3ccc(Br)cc3c2-c2ccccc2)c(C(=O)O)c1OC | -9 | 0 | -8% | ? | -1% | ?
NC(=S)NNc1ccnc2cc(Cl)ccc12 | -24 | 0 | -8% | -2% | 5.6µM* | -21%
c1ccc(C2(c3ccccc3)CCCN(Cc3cscn3)C2)cc1 | . | . | . | . | 45µM* | .
Cc1ccn2c(NC3CCCC3)c(-c3cccs3)nc2c1 | 2 | 1 | -4% | 3% | 32µM* | 4%
COC(=O)c1cccc(C(=O)NCc2cccc(OC)c2)c1 | . | . | . | . | 11% | .
O=C(Nc1cc(S(=O)(=O)N2CCOCC2)ccc1N1CCCC1)c1ccc(Cl)cc1 | 25 | -1 | -2% | 0% | 25µM* | 3%
Cc1ccn2cc(-c3ccccc3)cc2c1 | . | . | . | . | 32µM* | .
Cc1[nH]c2ccccc2c1/C=C/c1cnc2ccccc2n1 | . | 3 | 5% | ? | . | .
CC(C)(C)c1ccc(CC/C=N/O)cc1 | . | . | . | . | 11µM* | .
COc1ccc(NC(=S)N/N=C2\CC(C)(C)Oc3ccc(O)cc32)cc1 | 15 | 3 | -4% | -12% | 32µM* | ?
CCOC(=O)N1CCC(NC(=O)c2cc3c(OC)cccc3[nH]2)CC1 | . | . | . | . | -6% | .
CCCC(NC(C)=O)C12CC3CC(CC(C3)C1)C2 (stereo not drawn) | . | . | . | . | 6% | .
Cc1n[nH]c(=O)c2c(NC(=O)CSc3ccc(F)cc3)oc(C)c12 | 6 | -1 | 1% | 1% | ? | -2%
CC(=O)c1sc(N/N=C\c2c(O)ccc3ccccc23)nc1C | 2 | 4 | 5% | ? | 40µM* | ?
CC(=O)c1ccc2c(c1)Cc1ccccc1-2 | . | . | . | . | 15% | .
O=C(CN(CC(=O)Nc1ccc(F)cc1)CC(=O)Nc1ccc(F)cc1)Nc1ccc(F)cc1 | . | . | . | . | 13µM* | .
CCC(=O)N1CCN(c2nc(-c3ccco3)c3c(c2C#N)CC(C)(C)SC3)CC1 | . | . | . | . | 20µM* | .
CCCCc1ccc(Nc2nnc(SCc3nnc(C)o3)s2)cc1 | . | . | . | . | -10% | .
